Assay outcomes from PubChem.
Only some compounds are listed: those with a hit (about 27% of all), similar ones and a draw of the others.
sEH activator: soluble epoxide hydrolase (human) activation; P34913; purified human sEH enzymatic activity, activator screen; activation, % at 2 µM; 91,000 tested, 0.04% active; AID 717; in the data active = activation above about 37%
CYP2C19 inhib: human CYP2C19 inhibition. inhibition, % at 5 µM. P33261. CYP2C19 Supersomes, luciferin-H EGE luminescence, 30 min. 96,000 tested, 21% active. AID 778;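 active = CYP2C19 inhibition above a set limit at 5 µM in the primary screen, cut at about 50% in these data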;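 also: plate controls were negative control wells for no effect and 2.5 mM tranylcypromine positive control for full effect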
CYP2C19 act: activators of human cytochrome P450 2C19; 96,000 tested, under 10 active; recombinant CYP2C19, luciferin-H EGE luminescence; hits give high values; 0 = fully inhibited enzyme, 1 = untreated enzyme; activation factor at 5 µM;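 active = activation factor of at least 2 at 5 µM in the primary screen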;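 also: 0 = wells with 2.5 mM tranylcypromine and 1 = vehicle-only wells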
sEH inh: inhibitors of human soluble epoxide hydrolase. 91,000 tested, 0.34% active. inhibition, % at 2 µM. recombinant human sEH enzymatic activity assay. AID 707; in the data active = inhibition above about 80%
CYP2C9 inh: inhibitors of human CYP2C9. CYP2C9 Supersomes, luciferin-H conversion, luminescence. inhibition, % at 5 µM. 96,000 tested, 20% active. AID 777;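 active = blocking of liver enzyme CYP2C9 beyond about 50% at 5 µM, limit read from the data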
Target sequence (P11712 whole entry, looked up): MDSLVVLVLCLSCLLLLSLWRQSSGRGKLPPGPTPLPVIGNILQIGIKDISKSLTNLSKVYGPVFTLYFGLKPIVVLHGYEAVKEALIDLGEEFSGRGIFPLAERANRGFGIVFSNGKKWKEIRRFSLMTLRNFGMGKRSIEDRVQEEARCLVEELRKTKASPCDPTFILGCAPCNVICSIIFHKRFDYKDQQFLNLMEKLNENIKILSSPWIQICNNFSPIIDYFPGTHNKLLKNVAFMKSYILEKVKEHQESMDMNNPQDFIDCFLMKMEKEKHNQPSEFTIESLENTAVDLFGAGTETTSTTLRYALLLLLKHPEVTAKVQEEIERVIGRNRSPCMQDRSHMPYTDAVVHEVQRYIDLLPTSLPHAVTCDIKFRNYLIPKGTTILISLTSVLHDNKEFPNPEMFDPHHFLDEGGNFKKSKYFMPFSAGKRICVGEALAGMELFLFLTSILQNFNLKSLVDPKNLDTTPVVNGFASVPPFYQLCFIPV
CYP2C9 activ: CYP2C9 (human) activation. P11712. activation factor at 5 µM. recombinant CYP2C9, luciferin-H conversion, luminescence; hits give high values; factor 1 = untreated enzyme, 0 = blocked. 96,000 tested, 1.4% active;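 active = activation factor of 2 or more for CYP2C9 at a 5 µM dose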;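 also: 0 = sulfaphenazole-blocked wells and 1 = vehicle-only wells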
Active calls of the source: *; nt = not tested or not shown.

SMILES | sEH activator | CYP2C19 inhib | CYP2C19 act | sEH inh | CYP2C9 inh | CYP2C9 activ
CCCn1c(SCCc2ccccc2)nc2c1c(=O)[nH]c(=O)n2C | nt | 50.2* | 0.5 | nt | 58.6* | 0.4
C=CCn1c(=O)/c(=C2/SC(C)=C(C)N2CC)s/c1=C1/C(=O)N(C)C(=S)N1c1ccccc1 | 3.1 | nt | nt | -5.0 | nt | nt
CC(NC(=O)CCl)c1ccc(Cl)c(Cl)c1 (configuration not stated) | -0.3 | 86.0* | 0.1 | 1.1 | 47.0 | 0.5
CCCN1CCN(C(=O)CN2C(=O)CC(C)(C)S(=O)(=O)c3ccccc32)CC1 | -8.3 | 4.3 | 1 | 7.1 | -2.0 | 1
Cc1cc(N2CCN(c3cccc(C(F)(F)F)c3)CC2)n2nc(C)nc2n1 | nt | -4.8 | 1 | nt | -11.2 | 1.1
COC(=O)c1cc2sccc2n1CC(=O)Nc1ccc(OC)c(OC)c1OC | 16.3 | 90.6* | 0.1 | -18.7 | 87.5* | 0.1
Cc1cccc(N2CCN(C(=O)C3CCN(S(=O)(=O)c4cccc5nsnc45)CC3)CC2C)c1 (configuration not stated) | -4.6 | 33.6 | 0.7 | 2.3 | 16.7 | 0.8
Cc1cccc(-n2ncc3c(N4CC(C)CC(C)C4)ncnc32)c1 (configuration not stated) | nt | 39.5 | 0.6 | nt | 81.1* | 0.2
O=S(=O)(c1ccc(Br)s1)N1CCN(c2ccccn2)CC1 | -2.6 | 99.4* | 0 | 2.1 | 98.1* | 0
COC(=O)c1ccc(CSc2nnc3sc4ccccc4n23)o1 | nt | 47.3 | 0.5 | nt | -32.1 | 1.3
O=c1sc2ccccc2n1COc1ccc(Cl)cc1 | -1.1 | 99.7* | 0 | 0.7 | 94.1* | 0.1
Cc1cccc(NC(=O)CCCN2C(=O)c3cccc4cccc(c34)C2=O)c1 | -11.8 | -7.0 | 1.1 | 13.4 | -53.0 | 1.5
CCOc1cc2c3c(c1)C1(C(=O)N3C(C)(C)C=C2C)C(C#N)=C(N)Oc2cc(O)ccc21 (configuration not stated) | -11.7 | 34.6 | 0.7 | 14.5 | 56.2* | 0.4
Cn1c(=O)[nH]c(=O)c2c1nc(SCCN1CCOCC1)n2CCCc1ccccc1 | 1.4 | 22.9 | 0.8 | 0.9 | 67.1* | 0.3
CC(=O)Nc1ccc(S(=O)(=O)N2CCC(c3nc4ccccc4[nH]3)CC2)cc1 | -25.6 | 48.2 | 0.5 | 25.7 | 68.3* | 0.3
COc1cc(C2C(C#N)=C(C)NC3=C2C(=O)CC(C)(C)C3)ccc1OCCO (configuration not stated) | 13.3 | 13.6 | 0.9 | -11.9 | 47.2 | 0.5
COCCn1c(-c2ccc(OC)cc2)cnc1SCC(=O)Nc1cccc2ccccc12 | -0.1 | 67.4* | 0.3 | -2.0 | 71.7* | 0.3
Cc1ccc(C(CC(=O)N2CCCC2)c2ccccc2)c(O)c1C (configuration not stated) | -3.7 | 96.4* | 0 | 5.3 | 96.1* | 0
CCOc1ccccc1C(=O)N1CCN(c2cccc(Cl)c2)CC1 | 10.5 | 66.7* | 0.3 | -5.9 | 69.6* | 0.3
Cc1cc(C(=O)CSc2nncs2)c(C)n1-c1ccc2c(c1)OCO2 | nt | 85.5* | 0.1 | nt | 53.3* | 0.5
CC1=CC(C)(C)C(C(=O)O)C(C(=O)O)C1 (configuration not stated) | nt | -8.2 | 1.1 | nt | 0.9 | 1
CC(C)CC(=O)N1CCN(S(=O)(=O)c2ccc(F)cc2)CC1 | -3.3 | 25.4 | 0.7 | 5.7 | 18.8 | 0.8
COc1ccc(C2(CNC(=O)Cc3ccccc3)CCCC2)cc1OC | -1.3 | 61.9* | 0.4 | 1.2 | 34.9 | 0.7
N#CN=C1SCCS1 | 0.2 | -22.0 | 1.2 | 1.1 | -19.8 | 1.2
CCOC(=O)c1ccccc1NC(=O)c1cncc(Br)c1 | -9.3 | 13.7 | 0.9 | 9.6 | -4.5 | 1
SMILES | sEH activator | CYP2C19 inhib | CYP2C19 act | sEH inh | CYP2C9 inh | CYP2C9 activ
CCn1nc(NC(=O)c2ccncc2)c2cc3ccccc3nc21 | nt | 69.6* | 0.3 | nt | 67.0* | 0.3
CC1Cc2ccccc2N1S(=O)(=O)c1cccc(C(=O)OCC(=O)NC2CCS(=O)(=O)C2)c1 (configuration not stated) | 3.3 | 59.8* | 0.4 | -3.5 | 62.9* | 0.4
CC1CN(CC(=O)N2CCc3[nH]c4ccccc4c3C2)CC(C)O1 (configuration not stated) | 1.3 | 26.5 | 0.7 | -1.7 | 11.3 | 0.9
Cc1ccc(C(=O)CSc2nnc(-c3ccc4[nH]c(C)c(C)c4c3)o2)cc1C | 15.8 | 47.7 | 0.5 | -14.4 | 71.2* | 0.3
COc1cc(C(=O)NCCCNc2nc3cc(C)cc(C)c3cc2C#N)cc(OC)c1OC | 3.8 | 57.4* | 0.4 | -2.1 | 49.9 | 0.5
COc1ccc(Oc2ncc(CN3CCN(c4ccccc4)CC3)s2)cc1 | 21.6 | 82.3* | 0.2 | -23.7 | 92.9* | 0.1
O=C(c1cccc(-n2cnnn2)c1)N1CCOCC1 | 7.2 | -13.3 | 1.1 | -4.5 | -15.8 | 1.2
CCOC(=O)c1nn(-c2ccccc2)c(=O)cc1SC(C)C | -2.0 | 2.3 | 1 | 4.7 | 3.3 | 1
CCOC(=O)c1ccc(COC(=O)c2ccc3c(c2)-c2ccccc2C3=O)cc1 | 10.2 | 17.5 | 0.8 | -11.9 | -2.4 | 1
Cc1c(C(=O)N2CCCC2)sc(NC(=O)c2ccccc2)c1C#N | -5.1 | nt | nt | 5.3 | nt | nt
CCN(CCCNS(=O)(=O)c1ccc2c(c1)oc(=O)n2C)c1cccc(C)c1 | nt | 58.8* | 0.4 | nt | -26.7 | 1.3
Cc1ccc2nsnc2c1S(=O)(=O)N1CCN(CCc2ccccc2)CC1 | 19.6 | 91.5* | 0.1 | -18.3 | -12.6 | 1.1
CCCCN1C(=O)C2ON(c3ccccc3C)C(c3ccco3)C2C1=O (configuration not stated) | 4.2 | 77.3* | 0.2 | -7.6 | 95.7* | 0
CC1CN(CCCCOc2ccc(C(C)C)cc2)CC(C)O1 (configuration not stated) | 19.0 | 42.0 | 0.6 | -21.2 | 2.1 | 1
Cn1c(=O)[nH]c(=O)c2c1nc(N1CCCCCC1)n2CCCSc1nc2ccccc2o1 | -10.0 | 65.5* | 0.3 | 10.2 | 82.7* | 0.2
C=C(C)CSc1nc(C)c(Cc2ccccc2)c(=O)[nH]1 | -9.1 | 49.1 | 0.5 | 7.1 | 23.1 | 0.8
O=C(Cn1cnc2c(nnn2Cc2ccc(Cl)cc2)c1=O)N1CCCc2ccccc21 | -9.1 | nt | nt | 11.4 | nt | nt
COC(=O)Nc1sc2c(c1C(=O)NCc1ccco1)CCC2 | -3.4 | 10.1 | 0.9 | 6.5 | 34.1 | 0.7
CNC(=O)c1[nH]cnc1C(=O)Nc1cccc(OC)c1 | 8.8 | 66.6* | 0.3 | -6.0 | 32.3 | 0.7
CC1CC(C)CN(S(=O)(=O)c2ccc(C(=O)NCc3ccc4c(c3)OCO4)cc2)C1 (configuration not stated) | -13.1 | -11.6 | 1.1 | 13.8 | 11.6 | 0.9
O=C(CSCc1ccc(F)cc1)NCc1ccco1 | -3.2 | 70.5* | 0.3 | 5.2 | 39.5 | 0.6
O=C(CSc1nnc(-c2ccncc2)n1Cc1ccco1)OC1CCCCC1 | -7.4 | 98.3* | 0 | 7.4 | 92.1* | 0.1
COc1ccc(-c2cn3c(C)c(C(=O)N4CCN(c5ccc(F)cc5)CC4)sc3n2)cc1 | 11.9 | -1.6 | 1 | -12.9 | -3.9 | 1
